Experimental data published in PubChem BioAssay (NCATS).
Results filed as inconclusive are left out. Calls of active or inactive are those of the source. Calls follow the shape of the dose curve; as a rule, active = well fitted activation curve with a large enough effect; inconclusive = small, poorly fitted or top-dose-only effect; inactive = no such curve, though single readings can be large or run the other way.

target: Rap guanine nucleotide exchange factor 3 (Homo sapiens) (UniProt O95398); test: Confirmatory qHTS for agonist of cAMP-regulated guanine nucleotide exchange factor 3 (EPAC1) (AID 1645881); details: EPAC1 Rap1B BODIPY-GDP exchange fluorescence; series mostly up to 154 µM;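 also: EPAC1 catalysed release of BODIPY-GDP from Rap1B seen as fluorescence loss; 100% = effect of cAMP agonist control; nearly all actives have a fitted effect of over 75% in size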
Sequence (O95398 whole entry, looked up): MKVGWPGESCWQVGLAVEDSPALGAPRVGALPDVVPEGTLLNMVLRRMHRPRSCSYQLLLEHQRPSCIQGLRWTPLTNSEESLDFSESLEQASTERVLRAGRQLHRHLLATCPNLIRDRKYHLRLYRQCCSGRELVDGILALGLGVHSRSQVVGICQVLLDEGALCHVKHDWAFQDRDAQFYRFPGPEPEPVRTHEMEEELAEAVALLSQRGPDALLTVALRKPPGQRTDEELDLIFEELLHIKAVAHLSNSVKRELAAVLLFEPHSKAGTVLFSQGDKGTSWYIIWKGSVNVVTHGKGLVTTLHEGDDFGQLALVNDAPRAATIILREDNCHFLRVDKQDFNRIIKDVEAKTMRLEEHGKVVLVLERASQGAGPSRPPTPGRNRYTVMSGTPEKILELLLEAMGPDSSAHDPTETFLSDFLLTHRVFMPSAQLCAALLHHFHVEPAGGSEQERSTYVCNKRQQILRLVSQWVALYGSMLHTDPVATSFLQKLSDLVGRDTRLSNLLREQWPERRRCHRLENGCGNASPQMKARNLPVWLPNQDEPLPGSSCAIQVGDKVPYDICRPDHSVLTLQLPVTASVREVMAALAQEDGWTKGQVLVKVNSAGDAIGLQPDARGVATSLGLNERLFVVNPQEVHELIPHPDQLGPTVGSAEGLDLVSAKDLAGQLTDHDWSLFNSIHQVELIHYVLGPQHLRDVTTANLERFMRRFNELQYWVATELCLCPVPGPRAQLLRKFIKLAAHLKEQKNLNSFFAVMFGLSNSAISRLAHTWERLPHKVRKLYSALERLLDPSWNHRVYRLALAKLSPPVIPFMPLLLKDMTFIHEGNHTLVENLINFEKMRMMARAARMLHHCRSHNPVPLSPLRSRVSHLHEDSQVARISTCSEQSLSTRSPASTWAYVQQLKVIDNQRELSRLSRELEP

Potency, inactive:
Cc1ccc(Nc2c([N+](=O)[O-])c(=O)oc3ccccc23)cc1C
O=C1c2ccccc2C(c2nnnn2Cc2ccccc2)N1CCc1c[nH]c2ccccc12 (stereo not given)
CN(CC(=O)Nc1ccccc1Cl)C(=O)c1ccc(Cl)c(S(=O)(=O)N2CCCCCC2)c1
Cc1cccc(NC(=S)N2CCN(S(=O)(=O)c3cccc(F)c3)CC2)c1
CCc1ccc(S(=O)(=O)Nc2cc(SCC(=O)O)c(O)c3ccccc23)cc1
Cc1ccc(O)c(CNc2ccc(S(=O)(=O)Nc3nccs3)cc2)c1
C=C1SC(Nc2c(C)cccc2C)=NC12CCCCC2
COc1cccc(C(=O)Oc2ccc(/C=N/Nc3ccc(C(=O)O)cc3)cc2OC)c1
CCC(=C(c1ccc(OC)cc1)c1ccc(OC)cc1)c1cn(CC(O)CN(CCO)CCO)c2ccccc12 (stereo not given)
COc1cnc(N(C)C)nc1Sc1cccc(Cl)c1
CCOc1cc(/C=N/O)cc(Br)c1OCc1ccc(Cl)cc1
CCCCn1c(=O)[nH]c(=O)c2c1nc(-c1ccccc1F)n2Cc1ccccc1OC
CCOC(=O)C1C(=O)C=C(c2ccc(C)cc2)CC1c1ccccc1 (stereo not given)
CCOc1cc(C)c(-c2onc(C(F)(F)F)c2-c2csc(C)n2)c(O)c1
CCOC(=O)C1=C(N)Oc2ccc3ccccc3c2C1c1ccc(O)cc1 (stereo not given)
O=C(O)c1ccc(COc2ccccc2/C=C2\NC(=O)N(Cc3ccc(F)cc3)C2=O)cc1
O=C(O)c1ccc(COc2ccc3ccccc3c2/C=C2/NC(=O)N(Cc3ccc(F)cc3)C2=O)cc1
CC1(c2ccccc2)CC(C)(C)N2C(=O)C(=O)c3cccc1c32 (stereo not given)
Cc1cccc(OC(=O)Nc2ccc(C(=O)O)c(O)c2)c1
COc1ccc(-c2nc(CCNS(=O)(=O)c3ccc4c(c3)OCCO4)cs2)cc1
O=C(CSc1n[nH]c(=O)[nH]c1=O)Nc1ccc2c(c1)C(=O)c1ccccc1C2=O
CCCCCOC(=O)C1=C(C)Nc2nnnn2C1c1ccccc1Cl (stereo not given)
Cc1ccc(C)c(Cn2nc(-c3ccccc3)ccc2=O)c1
Cn1c(N)c(C(=O)COC(=O)Cc2ccc(Cl)c(Cl)c2)c(=O)n(C)c1=O
O=C(N/N=C/c1ccoc1)c1cc(O)cc(O)c1
O=C(Nc1ccncc1)c1cc2ccccc2cc1O
COc1ccccc1N1C(=O)C2C(C(=O)c3ccccc3)=NN(c3ccc(Br)cc3)C2C1=O (stereo not given)
CC(C)CCNC(=O)c1cnn2c(C(F)(F)F)cc(-c3ccco3)nc12
O=S(=O)(Nc1ccccc1-c1ccccc1)c1ccccc1
Cc1ccc(C(=O)NNC(=O)c2ccccc2O)cc1S(=O)(=O)N1CCCCC1
CCCN(CCC)Cc1cc(=O)oc2cc(OC)ccc12
N=C1S/C(=C\c2ccco2)C(=O)N1c1ccc2c(c1)OCO2
CCN(CC)S(=O)(=O)c1ccc2[nH]c(=O)cc(C(=O)Nc3ccc(C)c(S(=O)(=O)N(CC)CC)c3)c2c1
COC1OC(c2ccccc2)=C(c2cnc(N)nc2)c2ccc(F)cc21 (stereo not given)
O=C(NCCc1ccccc1)c1cccc(NC(=O)c2ccccc2)c1
CN(CC(=O)Nc1ccc(F)cc1)C(=O)COc1ccc(C(=O)c2ccccc2)cc1
COc1cccc(/C=C2/NC(=O)N(CC(=O)Nc3ccc(C)cc3)C2=O)c1OCc1cccc(C(=O)O)c1
COc1ccc(/C=N/NC(=O)c2ccccc2O)cc1Cn1nnc2ccccc21
CCc1nc2c(OCc3ccc(C(=O)OC)cc3)cccn2c1N(C)C(=O)c1ccc(OC)cc1
O=C(CC1C[C@H](C(=O)N2CCCCC2)[C@@]2(CCc3ccccc3)c3[nH]c4ccccc4c3CCN2C1=O)NCCCn1ccnc1 (stereo not given in full)

target: Rap guanine nucleotide exchange factor 4 (Homo sapiens) (UniProt Q8WZA2); test: Confirmatory qHTS for agonist of cAMP-regulated guanine nucleotide exchange factor 4 (EPAC2) (AID 1645884); details: EPAC2 GEF activity, Rap1B-BODIPY-GDP fluorescence; series mostly up to 154 µM;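 also: nucleotide exchange releases bodipy-GDP from Rap1 and this lowers its fluorescence; % is scaled to controls: 0 for no effect and ±100 for the full control effect; nearly all actives have a fitted effect of over 65% in size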
Sequence (Q8WZA2 whole entry, looked up): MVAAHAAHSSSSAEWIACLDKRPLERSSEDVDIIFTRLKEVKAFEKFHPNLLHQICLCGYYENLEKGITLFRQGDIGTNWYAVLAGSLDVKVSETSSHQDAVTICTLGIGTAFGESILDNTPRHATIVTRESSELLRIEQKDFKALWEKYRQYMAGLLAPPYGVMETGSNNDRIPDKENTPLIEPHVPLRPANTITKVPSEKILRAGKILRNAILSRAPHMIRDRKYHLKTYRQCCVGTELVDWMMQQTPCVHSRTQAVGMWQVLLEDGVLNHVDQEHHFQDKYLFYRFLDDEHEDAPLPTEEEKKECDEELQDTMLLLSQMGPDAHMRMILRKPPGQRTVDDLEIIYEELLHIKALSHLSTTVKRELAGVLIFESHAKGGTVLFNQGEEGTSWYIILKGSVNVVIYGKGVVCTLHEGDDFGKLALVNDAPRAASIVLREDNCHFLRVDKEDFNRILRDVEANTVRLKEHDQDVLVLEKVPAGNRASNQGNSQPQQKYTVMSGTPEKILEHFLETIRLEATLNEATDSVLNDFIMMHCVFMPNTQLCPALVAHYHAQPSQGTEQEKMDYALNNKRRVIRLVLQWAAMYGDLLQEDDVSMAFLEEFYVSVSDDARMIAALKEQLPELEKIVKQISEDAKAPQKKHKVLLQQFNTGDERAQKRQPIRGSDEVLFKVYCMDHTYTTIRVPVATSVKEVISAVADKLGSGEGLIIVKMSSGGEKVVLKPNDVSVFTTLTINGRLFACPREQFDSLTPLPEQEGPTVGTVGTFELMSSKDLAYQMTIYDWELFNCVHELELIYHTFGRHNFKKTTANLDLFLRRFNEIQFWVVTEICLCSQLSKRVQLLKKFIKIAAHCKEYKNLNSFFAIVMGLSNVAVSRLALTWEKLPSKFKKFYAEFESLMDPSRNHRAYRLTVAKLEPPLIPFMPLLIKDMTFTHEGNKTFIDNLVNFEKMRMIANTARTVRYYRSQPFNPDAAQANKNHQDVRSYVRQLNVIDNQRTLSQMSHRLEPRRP

Potency, inactive:
Cc1ccc(Nc2c([N+](=O)[O-])c(=O)oc3ccccc23)cc1C
O=C1c2ccccc2C(c2nnnn2Cc2ccccc2)N1CCc1c[nH]c2ccccc12 (stereo not given)
CN(CC(=O)Nc1ccccc1Cl)C(=O)c1ccc(Cl)c(S(=O)(=O)N2CCCCCC2)c1
Cc1cccc(NC(=S)N2CCN(S(=O)(=O)c3cccc(F)c3)CC2)c1
CCc1ccc(S(=O)(=O)Nc2cc(SCC(=O)O)c(O)c3ccccc23)cc1
C=C1SC(Nc2c(C)cccc2C)=NC12CCCCC2
COc1cccc(C(=O)Oc2ccc(/C=N/Nc3ccc(C(=O)O)cc3)cc2OC)c1
CCC(=C(c1ccc(OC)cc1)c1ccc(OC)cc1)c1cn(CC(O)CN(CCO)CCO)c2ccccc12 (stereo not given)
CCOc1cc(/C=N/O)cc(Br)c1OCc1ccc(Cl)cc1
CCCCn1c(=O)[nH]c(=O)c2c1nc(-c1ccccc1F)n2Cc1ccccc1OC
CCOc1cc(C)c(-c2onc(C(F)(F)F)c2-c2csc(C)n2)c(O)c1
CCOC(=O)C1=C(N)Oc2ccc3ccccc3c2C1c1ccc(O)cc1 (stereo not given)
O=C(O)c1ccc(COc2ccccc2/C=C2\NC(=O)N(Cc3ccc(F)cc3)C2=O)cc1
O=C(O)c1ccc(COc2ccc3ccccc3c2/C=C2/NC(=O)N(Cc3ccc(F)cc3)C2=O)cc1
COc1ccc(-c2nc(CCNS(=O)(=O)c3ccc4c(c3)OCCO4)cs2)cc1
O=C(CSc1n[nH]c(=O)[nH]c1=O)Nc1ccc2c(c1)C(=O)c1ccccc1C2=O
Cn1c(N)c(C(=O)COC(=O)Cc2ccc(Cl)c(Cl)c2)c(=O)n(C)c1=O
O=C(N/N=C/c1ccoc1)c1cc(O)cc(O)c1
O=C(Nc1ccncc1)c1cc2ccccc2cc1O
COc1ccccc1N1C(=O)C2C(C(=O)c3ccccc3)=NN(c3ccc(Br)cc3)C2C1=O (stereo not given)
CC(C)CCNC(=O)c1cnn2c(C(F)(F)F)cc(-c3ccco3)nc12
O=S(=O)(Nc1ccccc1-c1ccccc1)c1ccccc1
Cc1ccc(C(=O)NNC(=O)c2ccccc2O)cc1S(=O)(=O)N1CCCCC1
CCCN(CCC)Cc1cc(=O)oc2cc(OC)ccc12
N=C1S/C(=C\c2ccco2)C(=O)N1c1ccc2c(c1)OCO2
CCN(CC)S(=O)(=O)c1ccc2[nH]c(=O)cc(C(=O)Nc3ccc(C)c(S(=O)(=O)N(CC)CC)c3)c2c1
O=C(NCCc1ccccc1)c1cccc(NC(=O)c2ccccc2)c1
CN(CC(=O)Nc1ccc(F)cc1)C(=O)COc1ccc(C(=O)c2ccccc2)cc1
COc1cccc(/C=C2/NC(=O)N(CC(=O)Nc3ccc(C)cc3)C2=O)c1OCc1cccc(C(=O)O)c1
COc1ccc(/C=N/NC(=O)c2ccccc2O)cc1Cn1nnc2ccccc21
O=C(CC1C[C@H](C(=O)N2CCCCC2)[C@@]2(CCc3ccccc3)c3[nH]c4ccccc4c3CCN2C1=O)NCCCn1ccnc1 (stereo not given in full)

activation, inactive:
Cc1ccc(O)c(CNc2ccc(S(=O)(=O)Nc3nccs3)cc2)c1 -10.4% [at 17.1 µM, percent relative to cAMP agonist control]
COc1cnc(N(C)C)nc1Sc1cccc(Cl)c1 2.02% [at 17.1 µM, percent relative to cAMP agonist control]
CCOC(=O)C1C(=O)C=C(c2ccc(C)cc2)CC1c1ccccc1 (stereo not given) 7.74% [at 17.1 µM, percent relative to cAMP agonist control]
CC1(c2ccccc2)CC(C)(C)N2C(=O)C(=O)c3cccc1c32 (stereo not given) -2.11% [at 17.1 µM, percent relative to cAMP agonist control]
Cc1cccc(OC(=O)Nc2ccc(C(=O)O)c(O)c2)c1 -3.1% [at 17.1 µM, percent relative to cAMP agonist control]
CCCCCOC(=O)C1=C(C)Nc2nnnn2C1c1ccccc1Cl (stereo not given) 12.2% [at 17.1 µM, percent relative to cAMP agonist control]
Cc1ccc(C)c(Cn2nc(-c3ccccc3)ccc2=O)c1 -4.57% [at 17.1 µM, percent relative to cAMP agonist control]
COC1OC(c2ccccc2)=C(c2cnc(N)nc2)c2ccc(F)cc21 (stereo not given) 3.06% [at 17.1 µM, percent relative to cAMP agonist control]
CCc1nc2c(OCc3ccc(C(=O)OC)cc3)cccn2c1N(C)C(=O)c1ccc(OC)cc1 -6.93% [at 17.1 µM, percent relative to cAMP agonist control]
